MEKK3 PB1 HTS: modulators of MEKK3-MEK5 PB1 binding, primary screen, biochemical, wildtype MEKK3, multiplex bead flow cytometry, Alexa488-MEK5. AID 1529, 2009. bead-based flow cytometry, Alexa488-MEK5 binding to MEKK3; actives lie on both sides; 0 = blocked by unlabeled MEK5, 100 = vehicle. binding response (% of control), % at 10 µM. 1.4% of 290,000 active;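 active means binding response more than 3 SD above or below the average of its plate-row segment, actives on both sides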;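 further: Alexa488 bead fluorescence after subtracting the streptavidin-only scavenger bead signal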
MEKK2mut PB1 HTS: MEK5 binding signal on mutant MEKK2 PB1, primary screen, biochemical, multiplex bead flow cytometry, Alexa488-MEK5 | percent response, % at 10 µM | Alexa488-MEK5 binding to MEKK2 mutant | 0.35% of 290,000 active | AID 1530, 2009; in the data active means percent response above about 24%, passing the limit was not always enough
MEKK2 WT-MEK5: modulators of MEK5 binding to wildtype MEKK2, primary screen, biochemical, multiplex bead flow cytometry, Alexa488-MEK5. Mitogen-activated protein kinase kinase kinase 2 (Homo sapiens), Q9Y2U5. Alexa488-MEK5 binding to MEKK2 WT; actives lie on both sides. binding response (% of control), % at 10 µM. 1.1% of 290,000 active. AID 1531, 2009; in the data active means binding response below about 67% or above about 130%
SKN-1 block: suppressors of acrylamide-induced Pgst-4::GFP reporter in worms, primary screen, SKN-1 inhibitor project, whole organism, uHTS, GFP/RFP fluorescence ratio, strain VP596. C. elegans VP596 Pgst-4::GFP/RFP ratio, 24 h. 0.49% of 360,000 active. inhibition, % at 21.8 µM;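 active means interference check ratio from 0.5 to 1.5 plus GFP to RFP signal ratio inhibition reaching or exceeding a fixed threshold, cut at about 30% in these data, passing the limit was not always enough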
CendR NRP1 mod: modulators of CendR peptide binding to NRP-1, primary screen, biochemical, fluorescence polarization, uHTS. Neuropilin-1 (Homo sapiens), O14786. FAM-RPARPAR peptide binding to NRP-1. inhibition, % at 25 µM. 0.85% of 360,000 active. AID 602438, 2012;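 active means inhibition or corrected inhibition above about 18%, plus a signal ratio from 0.5 to 1.5, limit read from the data, passing the limit was not always enough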
Target sequence (O14786 whole entry, looked up): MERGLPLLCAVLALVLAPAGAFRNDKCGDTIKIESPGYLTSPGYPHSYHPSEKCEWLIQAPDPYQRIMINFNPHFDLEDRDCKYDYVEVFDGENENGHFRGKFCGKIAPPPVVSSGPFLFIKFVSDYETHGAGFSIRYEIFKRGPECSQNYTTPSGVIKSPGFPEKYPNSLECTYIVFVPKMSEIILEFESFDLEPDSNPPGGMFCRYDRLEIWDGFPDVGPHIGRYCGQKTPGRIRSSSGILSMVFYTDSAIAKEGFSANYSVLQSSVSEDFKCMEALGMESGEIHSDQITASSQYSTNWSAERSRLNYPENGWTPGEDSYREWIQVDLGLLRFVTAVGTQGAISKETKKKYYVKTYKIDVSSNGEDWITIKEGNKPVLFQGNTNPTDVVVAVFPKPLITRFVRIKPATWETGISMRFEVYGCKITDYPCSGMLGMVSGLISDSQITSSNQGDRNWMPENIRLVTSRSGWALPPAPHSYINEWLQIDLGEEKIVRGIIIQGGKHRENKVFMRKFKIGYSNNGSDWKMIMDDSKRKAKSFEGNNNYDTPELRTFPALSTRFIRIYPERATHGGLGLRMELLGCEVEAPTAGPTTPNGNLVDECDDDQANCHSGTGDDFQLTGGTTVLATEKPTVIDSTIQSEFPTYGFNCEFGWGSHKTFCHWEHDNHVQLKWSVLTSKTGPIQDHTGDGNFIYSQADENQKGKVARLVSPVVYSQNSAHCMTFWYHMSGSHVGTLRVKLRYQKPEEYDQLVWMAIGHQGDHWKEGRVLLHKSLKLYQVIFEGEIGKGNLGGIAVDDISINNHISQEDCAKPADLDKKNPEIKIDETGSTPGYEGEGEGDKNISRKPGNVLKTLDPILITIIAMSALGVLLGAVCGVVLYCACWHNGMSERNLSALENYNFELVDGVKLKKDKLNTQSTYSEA
MEKK2wt confirm: modulators of MEK5 binding to wildtype MEKK2, confirmation, biochemical, single concentration, multiplex bead flow cytometry; shares compounds with MEKK3 PB1 HTS; Alexa488-MEK5 binding to MEKK2 WT; actives lie on both sides; binding response (% of control), % at 10 µM; 2.4% of 5,900 active; AID 1892, 2009; in the data active means binding response below about 16% or above about 210%; inactive means in between
MEKK2mut-MEK5: mutant MEKK2 PB1-MEK5 binding signal retest – biochemical, single concentration, multiplex bead flow cytometry, confirmation; shares compounds with MEKK3 PB1 HTS; Alexa488-MEK5 binding to MEKK2 mutant; percent response, % at 10 µM; 2% of 5,900 active; AID 1893, 2009; in the data active means percent response mostly above about 71%, no sharp cut-off; inactive means mostly below about 38%;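 further: higher means compound restores mutant binding toward wildtype level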
MEKK3-MEK5 inh: MEKK3 wild-type PB1 binding to MEK5, inhibitors, confirmation, biochemical, bead multiplex flow cytometry, single concentration, wildtype. shares compounds with MEKK3 PB1 HTS. AID 1894, 2009. 1.8% of 5,900 active. Alexa488-MEK5 binding to MEKK3; stronger effect = lower value. binding response (% of control), % at 10 µM;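 active means binding response below 72% of control, or above a set upper limit, though filed actives all read lower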
A number is an active result; – = inactive; · = not tested or not shown; [ ] = remark or other dose. An excerpt weighted towards active compounds, which were near 3.2% of everything screened.

SMILES	MEKK3 PB1 HTS	MEKK2mut PB1 HTS	MEKK2 WT-MEK5	SKN-1 block	CendR NRP1 mod	MEKK2wt confirm	MEKK2mut-MEK5	MEKK3-MEK5 inh
CCCCCCn1cc(CN2CC(N3CCN(Cc4ccccc4F)CC3)CS2(=O)=O)nn1 (stereo not drawn)	·	·	·	–	–	·	·	·
O=C1C2C3CC(C(Br)C3Br)C2C(=O)N1CC1CCCO1 (stereo not drawn)	–	–	–	–	–	·	·	·
O=C(NCC(=O)N(c1ccccc1)C(C(=O)NCC1CCCO1)c1ccccc1)c1ccco1 (stereo not drawn)	125.0	–	–	–	–	–	–	–
CCOc1ccc(CN2CCN(Cc3cnn(CC)c3C)CC2CCO)cc1 (stereo not drawn)	48[inhibitor]	–	–	–	–	–	–	–
COc1cccc(N2C(=O)Nc3ccccc3C2(O)C(=O)NCc2ccc3c(c2)OCO3)c1 (stereo not drawn)	123.0	–	–	–	–	–	–	–
COc1ccc(C(C)C)cc1S(=O)(=O)N1CCN(C)CC1	133	–	–	–	–	–	–	–
COc1ccc(/C=C/C(=O)Oc2ccc(/C=N/NC(=O)c3ccccc3)cc2)cc1OC	138	–	–	–	–	–	–	–
CC(C)c1ccc(N(C)C(=O)Cc2c(C(=O)O)n(C)c3ccccc23)cc1	1.0[inhibitor]	–	-1.0[inhibitor]	–	–	–	–	–
CN1C(=O)c2ccc(N3CCCC3)cc2C1=O	–	–	–	–	–	·	·	·
Cc1ccc(C)c(NC(=O)CCc2ccc(C)o2)c1	–	–	–	–	–	·	·	·
COc1ccc2ccccc2c1-c1sc(Nc2ccccc2)n[n+]1-c1ccc(F)cc1	–	43	155	–	–	–	–	–
O=C(C=Cc1ccccc1Cl)c1ccccc1	·	·	·	–	–	·	·	·
O=C(Nc1ccccn1)c1ccco1	–	–	–	–	–	·	·	·
O=C(NC(=S)N1CCCCC1CO)c1cc(Br)ccc1Cl (stereo not drawn)	·	·	·	–	–	·	·	·
COc1cc2c3nnc(-c4ccc(F)cc4)c-3cn(Cc3ccc(F)cc3)c2cc1OC	–	36.0	193.0	–	–	–	–	–
Cc1ccc(C(=O)NCCN2C3=NC[C@@H](Cc4ccccc4)N3C[C@H]2Cc2ccc(O)cc2)cc1Br	–	52	185	–	–	–	–	–
C[N+]1(CC(=O)NNc2c3ccccc3nc3ccccc23)CCOCC1	–	–	–	·	·	·	·	·
COC(=O)/C(N=Nc1c(C)n(C)n(-c2ccccc2)c1=O)=C(\C)O	142	–	–	–	–	–	–	–
O=C1c2sccc2-c2cccc3cccc1c23	·	·	·	–	–	·	·	·
CCCCN(C)c1c(C)nc2ccc(C(=O)Nc3cc(-c4ccccc4)ccc3OC)cn12	·	·	·	–	–	·	·	·
CC(C)(C)c1ccc(NC(=O)c2cc(C3CCCN(C(=O)CCc4ccccc4)C3)on2)cc1 (stereo not drawn)	·	·	·	–	–	·	·	·
Cc1cc(-c2csc(N)n2)c(C)n1-c1ccc(Cl)c(Cl)c1	153.0	–	–	–	–	–	–	–
CCc1ccc(Nc2n[n+](-c3ccccc3)c(/C=C/c3ccccc3)s2)cc1	–	25	189	·	·	–	–	–
COc1cc(CNCCc2c[nH]c3ccccc23)ccc1OCc1ccc(F)cc1	–	47	197	–	–	–	–	–
CC1(C)Cc2cccc(OCC(O)CN3CCN(c4ccccn4)CC3)c2O1 (stereo not drawn)	127	–	–	–	–	–	–	–
SMILES	MEKK3 PB1 HTS	MEKK2mut PB1 HTS	MEKK2 WT-MEK5	SKN-1 block	CendR NRP1 mod	MEKK2wt confirm	MEKK2mut-MEK5	MEKK3-MEK5 inh
Cc1cc(F)cc(-c2cc(C(=O)NCc3ccco3)[nH]n2)c1	·	·	·	–	–	·	·	·
CCC(=O)Nc1ccc(N2CCCCC2)c(C(=O)Nc2ccc(OC)cc2)c1	–	–	–	–	–	·	·	·
O=S(=O)(c1cccc2cnccc12)N1CCNCC1	·	·	·	–	–	·	·	·
CN(C)c1cccc(C(=O)OCCNC(=O)c2cccc(S(=O)(=O)N3CCOCC3)c2)c1	46.0[inhibitor]	–	–	–	–	–	–	–
COC1=CC(=O)OC(c2ccccc2C(F)(F)F)C1 (stereo not drawn)	·	·	·	–	–	·	·	·
CC(=O)Nc1ccc(S(=O)(=O)N(Cc2ccccc2)C(C)C)cc1	1.0[inhibitor]	–	1.0[inhibitor]	–	–	–	–	–
O=C(CN1C(=O)c2ccccc2S1(=O)=O)NCCSCc1ccccc1Cl	–	–	–	–	–	·	·	·
CC(=O)Nc1c(C(=O)N2CCCCCC2)cnn1-c1ccccc1	81[inhibitor]	–	–	–	–	–	–	–
CC(=O)Nc1ccc2c(c1)C(=O)c1cccc(C(=O)O)c1-2	·	·	·	–	–	·	·	·
CC(=O)Nc1ccc(N/C=C/C(=O)c2ccccc2)cc1	–	–	–	–	–	·	·	·
CCCCCOc1ccc(/C(C)=N/NC2=NCCN2)cc1	–	–	148	–	–	–	–	–
COc1cccc(NC(=O)Nc2nnc([C@H]3C[C@H](O)[C@@H](CO)O3)s2)c1	·	·	·	–	–	·	·	·
C/C=C(\C)C(=O)NCCN1C2=NC[C@H](Cc3ccccc3)N2C[C@H]1Cc1ccc(O)cc1	–	–	153	–	–	–	–	–
Cn1cnc([N+](=O)[O-])c1NCc1ccccc1	–	–	–	–	–	·	·	·
CCOC(=O)c1c(C)[nH]c(C(=O)COC(=O)COc2ccccc2C=O)c1C	70[inhibitor]	–	–	–	–	–	–	–
CC(=O)Nc1nc(-c2ccc([N+](=O)[O-])cc2)cs1	–	–	–	–	–	·	·	·
O=C(Nc1cccc(S(=O)(=O)N2CCCCCC2)c1)c1ccc2c(c1)OCO2	140	–	–	–	–	–	–	–
O=C1c2ccccc2C(=O)N1CCCCSc1nc2ccccc2c(=O)n1CCCN1CCOCC1	143	–	–	–	–	–	–	–

Source: PubChem BioAssay
